# Experimental data: the supplement of paper PMC10338343
# ± gives the standard deviation.
# Experiments:
# [1] = test system: MILI (PIWIL2) piRISC loaded with L1MC piRNA (26 nt); test: pre-steady-state target cleavage rate (min^-1); guide: L1MC piRNA 5'p-UAACUAAAUACUAUGCAAGCUGUAGG; higher = faster piRNA-guided slicing of the target
# Summary of the method: (§1)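 Cleave-'n-Seq used a transcribed, DNA-blocked target RNA library at 0.1 nM and active affinity-purified piRISC with one synthetic guide at 1 nM, with or without 500 nM GTSF1 partner protein, in HEPES–potassium acetate buffer at 33 °C for 0–8 or 0–960 min. Uncleaved targets were sequenced and normalised to depth and to weakly complementary targets, and three trials were pooled with k3 capped at 0.0001 min^-1. The pre-steady-state cleavage rate was estimated by a burst-and-steady-state fit.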
# [2] = test system: EfPiwi piRISC loaded with L1MC piRNA (26 nt); test: pre-steady-state target cleavage rate (min^-1); auxiliary factor: 500 nM Ephydatia muelleri Gtsf1; guide: L1MC piRNA 5'p-UAACUAAAUACUAUGCAAGCUGUAGG; MIWI and MILI are mouse PIWI proteins and EfPiwi is from a freshwater sponge; tags in brackets are library labels; higher = faster piRNA-guided slicing of the target
# Summary of the method: as §1
# [3] = auxiliary factor: 500 nM mouse GTSF1
# [4] = auxiliary factor: none (no GTSF1)
Sequence,"pre-steady-state target cleavage rate [1, 3]","pre-steady-state target cleavage rate [1, 4]",pre-steady-state target cleavage rate [2]
UCCUGGAUGUACUUGCAUAGUAUUUAGUUA,0.0966 ± 0.016,0.0107 ± 0.0025,0.00383 ± 0.0029
UCCUCCUACAGCAUUGCAUAGUAUUUAGUUA,0.228 ± 0.014,0.00746 ± 0.0025,0.0213 ± 0.0068
UCCUCCUACAGCUUGCAUAGUAUAUAGUUA,0.242 ± 0.026,0.00534 ± 0.0019,0.00814 ± 0.0038
UCCUGGAUCAGCUUGCAUAGUAUUCAGUUA,0.179 ± 0.024,0.00376 ± 0.0025,0.00509 ± 0.0019
UCCUGGAUGAGCUUGCAAAGUAUUUAGUUA,0.0794 ± 0.011,0.00483 ± 0.0028,0.0322 ± 0.0094
UCCUGGAACAGCAUGCAAAGUAUUUAGUUA,0.129 ± 0.014,0.00836 ± 0.0026,0.0163 ± 0.0061
UCCUGGAACACCUUGCAUAGUAAUUAGUUA,0.191 ± 0.031,0.00362 ± 0.0024,0.00283 ± 0.0022
UCCUGGUACAGCUUGCAUAGUAUUUAGUGA,0.129 ± 0.021,0.00389 ± 0.0025,0.00447 ± 0.0018
UCCUGGAACAGCUUCGAUAGUAUUUAGUUA,0.262 ± 0.015,0.00483 ± 0.0022,0.00251 ± 0.0023
UCCUGGUACUGCUUGCAUAGUAUUUAGUUA,0.174 ± 0.023,0.0139 ± 0.0037,0.0105 ± 0.0034
UCCUCCUACAGCUUGCAUGUAUUUAGUUA,0.0804 ± 0.012,0.00283 ± 0.0027,0.00924 ± 0.0046
UCCUGGAUCAGCAUGCAUAGUAUUUAGAAA,0.126 ± 0.018,0.0038 ± 0.0026,0.00356 ± 0.0021
UCCUCCUACAGCUUGCAUUGUAUAUAGUUA,0.177 ± 0.018,0.00393 ± 0.0025,0.00608 ± 0.0036
UCCUGGUACAGCUUGCAUAGUAUUAUGUUA,0.131 ± 0.032,0.00435 ± 0.0031,0.00349 ± 0.0025
UCCUGCUUGAGCUUGCAUAGUAUUUAGUUA,0.22 ± 0.019,0.00599 ± 0.0022,0.00861 ± 0.0024
UCCUGGAACAGCUGGCAUAGUAUUUAGUUA,0.17 ± 0.012,0.00801 ± 0.003,0.00699 ± 0.0026
UCCUCCUACAGCUUGCAUAGUAUCUAGUUA,0.176 ± 0.02,0.00564 ± 0.0022,0.00718 ± 0.0032
UCCUGGAUCAGCUUGCAUAGUAUUUAGAUA,0.114 ± 0.013,0.00393 ± 0.0016,0.00499 ± 0.0022
UCCUGGUAGAGCUUGCAUAGUAUUUAGUAA,0.206 ± 0.013,0.0096 ± 0.0028,0.00742 ± 0.0038

Sequence,"pre-steady-state target cleavage rate [1, 3]","pre-steady-state target cleavage rate [1, 4]",pre-steady-state target cleavage rate [2]
UCCUGCUACUGCUUGCAUAGUAUUAAGUUA,0.151 ± 0.02,0.00322 ± 0.0028,0.00584 ± 0.0021
UCCUCGUACACCUUGCAUAGUAUUUAGUUA,0.239 ± 0.022,0.00634 ± 0.0021,0.1 ± 0.029
UCCUCCUACAGCUAGCAUAGUAAUUAGUUA,0.159 ± 0.022,0.00372 ± 0.0022,0.00535 ± 0.002
UCCUGGAUGUCGAUUGCAUAGUAUUUAGUUA,0.09 ± 0.012,0.00748 ± 0.0024,0.00712 ± 0.0027
UCCUGCAUACAGCUUGCAUAGUAUUUAGUUA,0.554 ± 0.047,0.0104 ± 0.0034,0.11 ± 0.032
UCCUGGUAGAGCUUGCAUAGUUUUUAGUUA,0.0231 ± 0.005,0.00498 ± 0.0023,0.0049 ± 0.0026
UCCUGGAUGAGCUUGCUUAGUAUUUAGUAA,0.155 ± 0.022,0.00595 ± 0.0027,0.00265 ± 0.0025
UCCUGGAUGUGGUUGCAUAGUAUAUAGUUA,0.158 ± 0.023,0.00921 ± 0.0037,0.00747 ± 0.0056
UCCUGGAUGUCGAUGCAUAGUAUUUAGUUUA,0.0871 ± 0.014,0.0069 ± 0.0031,0.00642 ± 0.0029
UCCUGGAUCUGCUUGCAUAGUAUAUAGUUA,0.191 ± 0.019,0.00587 ± 0.0024,0.0643 ± 0.018
UCCUGCUACAGCUCUGCAUAGUAUUUAGUUA,0.25 ± 0.016,0.00983 ± 0.0027,0.0151 ± 0.0038
UCCUGCUACAGCUUGCAUAGUAUUUCAGUUA,0.335 ± 0.075,0.00409 ± 0.0028,0.00522 ± 0.0019
UCCUGGAACUGCUUGCUUAGUAUUUAGUUA,0.206 ± 0.019,0.0116 ± 0.0026,0.00646 ± 0.0033
UCCUGCUACAGCUUGCAUAGUAUUUAGGUUA,0.265 ± 0.042,0.00346 ± 0.0028,0.00526 ± 0.0014
UCCUGGAUGUCGUUCGCAUAGUAUUUAGUUA,0.101 ± 0.013,0.00567 ± 0.0028,0.00486 ± 0.0031
UCCUCCUGACAGCUUGCAUAGUAUUUAGUUA,0.217 ± 0.018,0.00896 ± 0.0026,0.0255 ± 0.008
UCCUGGAACACCUUGCAAAGUAUUUAGUUA,0.0999 ± 0.015,0.0069 ± 0.0021,0.00814 ± 0.0031
UCCUGCAACAGCUUGCAUAGUAUUAAGUUA,0.344 ± 0.039,0.00432 ± 0.0031,0.00881 ± 0.0022
